# Shown are actives, neighbours in structure and some others; about 0.92% of the full set was active somewhere.
# LAP4-GFP MLPCN – modulators of TOR pathway LAP4-GFP in S. cerevisiae | 0.34% of 320,000 active | GFP response vs DMSO, % at 10 µM | AID 2023 | S. cerevisiae LAP4-GFP multiplex, flow cytometry GFP, 3 h; median GFP as percent of DMSO wells;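 active = GFP response vs DMSO above a set limit, about the screen mean plus 3 SD, cut at about 150% in these data; inconclusive = under 70 cell events counted for the yeast strain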
# RPL19A-GFP yeast – modulators of TOR pathway RPL19A-GFP in S. cerevisiae; S. cerevisiae RPL19A-GFP strain, flow cytometry, 3 h; hits give low values; percent response vs DMSO, % at 10 µM; 0.3% of 330,000 active;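 active = percent response vs DMSO below 50%; inconclusive = fewer than 70 events counted for the yeast strain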;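 note: median channel GFP fluorescence of the barcoded RPL19A-GFP strain; ratio of sample median GFP to plate DMSO average so 100% = DMSO; lower means less RPL19A-GFP as with rapamycin TOR inhibition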
# AGP1 TOR yeast – modulators of TOR pathway AGP1-GFP in S. cerevisiae | S. cerevisiae AGP1-GFP multiplex flow cytometry, 3 h; GFP as percent of DMSO wells | GFP response vs DMSO, % at 10 µM | 0.02% of 320,000 active | AID 2066;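 active = GFP response relative to DMSO above a set limit, near screen average plus 3 SD, cut at about 150% in these data; inconclusive = fewer than 70 cells counted for the yeast strain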;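 note: median GFP channel fluorescence of the gated AGP1 strain per well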
# CIT2 TOR yeast – yeast TOR pathway CIT2-GFP modulation | GFP response vs DMSO, % at 10 µM | S. cerevisiae CIT2-GFP strain, flow cytometry, 3 h; 100 means same as DMSO wells | 0.065% of 320,000 active;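 active = GFP response relative to DMSO above a set limit, near the screen mean plus 3 SD, cut at about 150% in these data; inconclusive = Fewer than 70 cells measured for a yeast strain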;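 note: ratio of well median GFP fluorescence to mean of DMSO wells on the plate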
# MEP2 TOR yeast – yeast TOR pathway MEP2-GFP modulation. S. cerevisiae MEP2-GFP strain, flow cytometry GFP, 3 h; 100% = DMSO control level. GFP response vs DMSO, % at 10 µM. 0.51% of 330,000 active;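 active = GFP response versus DMSO above a set limit, roughly screen mean plus 3 SD, cut at about 180% in these data; inconclusive = fewer than 70 cells counted for a yeast strain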;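 note: median GFP fluorescence of the barcode-gated MEP2-GFP cells per well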
# An asterisk follows results filed as active; ? = inconclusive; . = no result given; + = active, no number; [ ] = another dose, or the depositor's remark.
SMILES,LAP4-GFP MLPCN,RPL19A-GFP yeast,AGP1 TOR yeast,CIT2 TOR yeast,MEP2 TOR yeast
COc1cc(C(=O)NNC(=O)c2ccccc2Br)ccc1OCC(=O)N1CCOCC1,104,96,106,99,100
Cc1ccc(N(CC(=O)NCc2ccc(F)cc2)C(=O)CCC(=O)Nc2ccccn2)cc1C,76,45*[may fluoresce violet],?,?,564*[may fluoresce violet]
CC(C)(C)c1ccc(C(=O)N2CCN(C(=O)C3CCCCC3)CC2)cc1,101,93,113,152*[may fluoresce green],106
CCCOc1ccc(C(F)(F)F)cc1NC(=O)c1cc(C)on1,100,97,97,102,98
O=C(/C=C/c1cccs1)NC(=S)NNC(=O)c1ccccc1O,95,100,90,80,93
CCN(CC(F)(F)C(F)F)S(=O)(=O)c1ccc(NC(=O)OC)cc1,?,14*[may fluoresce violet],?,?,?
O=C(CNC(=O)c1sc2ccccc2c1Cl)Nc1ccccc1F,93,89,88,80,93
CC(=O)c1cc(C#N)c(SCc2ccccc2)nc1C,101,56,.,?,184*[may fluoresce violet]
COc1ccc2c(c1)C=Cc1ccccc1O2,150*,96,96,89,92
Cc1[nH]c(C)c(S(=O)(=O)N2CCN(c3cccc(Cl)c3)CC2)c1C(=O)N1CCCC1,86,100,100,102,103
Brc1ccc(Nc2ncnc3[nH]ncc23)cc1,112,102,113,102,107
COC(=O)Cc1n[nH]c(=O)c2ccccc12,76,61,?,?,299*[may fluoresce violet]
COc1ccc(NC(=O)CCN2CCN(S(=O)(=O)c3cc(Cl)ccc3OC)CC2)cc1,101,.,38,111,178*
CCCc1nc2nc(C)c(NS(=O)(=O)c3ccc(C4CCCCC4)cc3)c(=O)n2[nH]1,87,91,91,94,98
CS(=O)(=O)N1CCN(c2ccccc2NC(=O)c2cc3ccccc3o2)CC1,88,24*[may fluoresce violet],?,?,345*[may fluoresce violet]
O=C(NCCc1ccccc1F)c1cccc2cccnc12,111,99,93,101,105
COc1cccc(C(=O)NN2CC(O)=C(c3nc(C)cs3)C2=N)c1,74,43*[may fluoresce violet],?,?,189*[may fluoresce violet]
Cc1ccccc1S(=O)(=O)N1[C@@H](c2ccc(Cl)cc2)C(C(=O)O)=CC[C@H]1c1ccc(Cl)cc1,98,103,97,89,99
O=C(CCNS(=O)(=O)c1ccc(F)c(Cl)c1)NCc1ccccc1F,106,110,107,106,103
COc1ccc(C(=O)Nc2ccc(N3CCCC3)cc2)cc1,105,95,97,90,99
COc1ccc(OC)c(NC(=O)CN2CCc3ccccc3C2)c1,95,39*[may fluoresce violet],21,?,395*[may fluoresce violet]
O=S(=O)(c1cccc2nonc12)N1CCCCCC1,112,97,99,96,98
COCCNC(=O)c1ccc(Cl)c(Cl)c1,215*,116,118,183*,286*
CCCCNc1c(-c2ccc(SC(C)CC)cc2)nc2ccccn12 (stereo unspecified),162*,85,83,78,91
CCCn1nc(C(=O)OCC(=O)c2ccc3c(c2)NC(=O)CO3)c2ccccc2c1=O,346*,60,254*,169*,+
SMILES,LAP4-GFP MLPCN,RPL19A-GFP yeast,AGP1 TOR yeast,CIT2 TOR yeast,MEP2 TOR yeast
Cc1ccc(O)c(C(=O)c2coc(=N)c(C(=O)NC(C)C)c2)c1,118,22*[may fluoresce violet],?,?,274*[may fluoresce violet]
Nc1nnc(-c2ccc(Cl)cc2Cl)s1,99,94,93,94,101
O=C1C2C3C=CC(C4CC34)C2C(=O)N1/N=C/c1ccc([N+](=O)[O-])o1 (stereo unspecified),158*,94,89,80,99
COc1ccccc1OCC(=O)Sc1ccc(C)cc1,159*,93,98,93,97
COc1ccc(C(=O)N(C(C)C)C(C)C)c(OC)c1,89,38*[may fluoresce violet],?,?,234*[may fluoresce violet]
Cc1nn(C)cc1C(C)NC(=O)c1cc(COc2ccc(F)c(F)c2)on1 (stereo unspecified),124,85,122,137,202*
O=C(NC1CCCCCC1)c1ccc(N2CCCC2=O)cc1,105,102,104,104,103

# Screens: PubChem BioAssay, NMMLSC
